40 sequences from the supplement of paper PMC6555819 can be followed below.

The subject of this assay is VDR:RXRa (NR concentration 270 nM, RXRa partner concentration 90 nM). Briefly: PBM binding z-score (relative to random genomic background probes); higher = stronger binding; sequences stand for … in GC…GCGATTGACAGCGTAGAATGAAGG
How it is done:
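Protein-binding microarray (Agilent 4x180K custom design, double-stranded 60-nt probes: 5' GC cap, 34-nt variable region, 24-nt constant primer region; full probe sequence given). Purified or IVT nuclear receptor:RXRα heterodimers (3:1 NR:RXRα, mostly 270:90 nM) or homodimers were incubated for 1 h in PBS with 2% milk and no ligand, then detected with Alexa488 antibodies. Fluorescence from o1-orientation probes (~5 replicates averaged) was converted to z-scores against 500 random hg19 background probes. Variable regions are seed direct-repeat (DR0–DR5) sites, all their single-nucleotide variants and half-site ablations.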
The sequence CCTAGTTGGTCAAGGTCACCCACGCTATAGGTAC registered a PBM binding z-score of 4. CGTCAAAGTTCAACTAAGGTAAGGTAAAGCACGC gave a PBM binding z-score of 4.17. The result for AGAACGATGGCACGCTGAGTTGATAGCAGAGTAG reads -0.574.

Regarding CTCGAAAGGTCGTTCTCAGGTGAGTATACCAAAC, the PBM binding z-score was found to be 3.95. Regarding TCATATAGGTAAACGGTGAAAGTCGGTGTGGTAA, the PBM binding z-score worked out at 0.79. GCTAGTTGGTCAGTAAAAGGTCACACCCCGGTCG registered a PBM binding z-score of 3.83. For TAGCCTAGGTCATGCGGGCCTGTATAGTGTCGGC the value was 1.75; for TGAATCAGGTTATAAGATCAGGGAACGTTGCAAA, -0.0764; for ATGTCTAGGTAAAGATAGTTCAGTGAATGCAAAT, 0.565.

Consider CATACAGGGTCAGCTAGGCCAGAGAAGGGACGGC, for which the PBM binding z-score was determined as 3.84. CCTACTGGGCCATTCATAGGTCATTGATCATATG: the PBM binding z-score was 1.24.

Turning to AATACAGGGTCATCGTAGGCCAGAGGACGCACAG, the PBM binding z-score worked out at 5.19. The result for CAAACTAGGTGACAGAGGTCAAAGTCCGTGCGTA reads 6.42; that for AGAACGAGGGCATTGAGTTGATAGCACGGGTGGC, 5.24; that for AGTCAAAGTTCAGGACGAGGTAACGTAAAGCACG, 2.85.

TCAAATAGGTAAAGGTGAAAGTCGAACGATATGA: the PBM binding z-score came to 1.17. ACTAGCAGGCCAAGTTTGGGTCACTTAAACAAAG registered a PBM binding z-score of 0.715.

The sequence CGAACGAGGGCATGAGTTGACAGCAAATGCCGAT displayed a PBM binding z-score of 1.2. For ACTAGTTGGTCCGCTGAGGTCACACACAATTCGG the value was 3.75; for GCGACTGGGGCAAAGCAGGTTATCATAAGGTTGG, 0.334; for GCTGCTAGGTCAGTTTGGTCAGCTAACGGGTACG, 0.529. In turn, GCGACTGGGGCATCAGCAGGTTACCAAAACTTAA returned a PBM binding z-score of -0.298. For CATACTAGGTCACAGAGGTCAAAGTCCGTGCGTA, the PBM binding z-score amounted to 7.98. For CCTAGTAGGCCAGGGTCACTCAAGCATTTCGCTT the value was 2.7; for TCTGCTAGGTCAGTTGGTCAGTTAACGAGCTGCC, 0.0446.

CCGAGGAGGTTATGGGGCATTCAGGCAACGGTGA had a PBM binding z-score of 0.925. For CCTACTGGGCCAAAAAGGTCATTGAGGCCGATAA the value was 6.03. Take CGAACTAGGTGATCCAGGACAGTGAATACATTGA: the PBM binding z-score is 0.541. Sequence GCTATTAGTTGACAGGGCAACCGAATGATTCTCG showed a PBM binding z-score of -0.414.

Regarding GCGACTGGGGCAACAGCAGGTTACCATAACTTAA, the PBM binding z-score is -0.189. TCTAGTCGGTCACGGAGGTCACACACGACGGGTA yielded a PBM binding z-score of 6.56.

CCGGGTAGGTTATGGGGCATTCAGGCAACGGTGA showed a PBM binding z-score of 0.056.

TCATATAGGTAAAGGGTGAAAGTCGGTGTGGTAA gave a PBM binding z-score of 1.17. The result for CCTACTGCGCCAAGGTCATTGATCAGTCAAAGCA reads 3.65; that for CCTATTGGGCCAAAGGTCATTGATTCCAATGCTC, 4.66; that for TCGAGTAGGTTAGGGGCTTTCAGAATGGCGTCGA, -0.3.

GCTGGTAGGTCAGGTTGGTCAGCTAACGGGTACG registered a PBM binding z-score of 1.04. For TTACCAAGGTGAGCTGAGGTCGTTGAACCAACTC the value was 4.25; for CCGACTGGAGCAGAAAGGTTACCATACCATCCGG, 0.564; for TCTAGTTGATCACGGAGGTCACACACGACGGGTA, 3.99.
